# Test results from PMC7862700, “An all-to-all approach to the identification of sequence-specific readers for epigenetic DNA modifications on cytosine”.
# Columns and labels:
# Test in all cases: DAPPL (digital affinity profiling via proximity ligation, sequencing); 10 mM Tris-HCl pH 7.5, 50 mM NaCl, 1 mM DTT, 4% glycerol, room temperature, 30 min; GST-TFs on glutathione beads, 16-mer random dsDNA library, 0.1% formaldehyde crosslink after washing; high values mean tight binding
# FLI1 = biological target: T1, FLI1 (Homo sapiens, UniProt Q01543 1-452); settings: protein: recombinant; tags: N-terminal GST; dsDNA, one strand shown
# T1 sequence: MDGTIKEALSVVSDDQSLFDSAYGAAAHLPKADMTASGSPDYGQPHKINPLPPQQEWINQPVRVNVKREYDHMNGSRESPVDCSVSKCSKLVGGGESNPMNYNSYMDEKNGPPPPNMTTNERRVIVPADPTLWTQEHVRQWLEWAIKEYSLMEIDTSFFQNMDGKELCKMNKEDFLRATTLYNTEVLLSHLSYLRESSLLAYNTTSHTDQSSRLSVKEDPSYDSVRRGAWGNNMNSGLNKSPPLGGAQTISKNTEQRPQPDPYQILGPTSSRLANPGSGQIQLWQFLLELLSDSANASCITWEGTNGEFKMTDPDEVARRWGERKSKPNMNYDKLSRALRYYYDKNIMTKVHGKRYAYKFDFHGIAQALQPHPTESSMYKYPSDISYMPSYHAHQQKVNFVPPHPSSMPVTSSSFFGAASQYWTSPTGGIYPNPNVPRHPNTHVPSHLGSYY
# Outline: (§1)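 A tag-only sample was pooled with DNA-barcoded human transcription factors that had been expressed in yeast as GST fusions and captured on glutathione beads. The pools were incubated for 30 min at room temperature with 200 nmole of a random double-stranded 16-mer DNA library in Tris/NaCl/DTT/glycerol buffer, then washed, crosslinked with 0.1% formaldehyde, proximity-ligated (BsaI/T4 ligase, 1 h, 37 °C), PCR-amplified and sequenced on an Illumina NextSeq500. Binding signal is each hexamer's read frequency for a factor divided by its frequency for the tag-only sample.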
# ELK1 = biological target: T2, ELK1 (Homo sapiens, UniProt P19419 1-428); settings: protein: recombinant; tags: N-terminal GST; dsDNA, one strand shown
# T2 sequence: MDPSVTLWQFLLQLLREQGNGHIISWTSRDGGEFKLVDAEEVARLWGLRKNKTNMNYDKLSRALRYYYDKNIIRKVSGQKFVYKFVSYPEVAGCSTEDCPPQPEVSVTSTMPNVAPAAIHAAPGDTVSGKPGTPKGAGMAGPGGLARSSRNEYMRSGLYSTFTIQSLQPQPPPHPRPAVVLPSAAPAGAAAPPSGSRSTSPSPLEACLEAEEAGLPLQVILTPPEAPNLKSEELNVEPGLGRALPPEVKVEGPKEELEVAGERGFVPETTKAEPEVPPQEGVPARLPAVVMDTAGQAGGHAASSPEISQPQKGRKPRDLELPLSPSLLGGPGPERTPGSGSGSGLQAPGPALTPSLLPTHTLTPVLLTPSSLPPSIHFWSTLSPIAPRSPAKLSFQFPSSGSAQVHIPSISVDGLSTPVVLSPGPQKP
# Outline: as §1
# GABPA = biological target: T3, GABPA (Homo sapiens, UniProt Q06546 1-454); settings: protein: recombinant; tags: N-terminal GST; dsDNA, one strand shown
# T3 sequence: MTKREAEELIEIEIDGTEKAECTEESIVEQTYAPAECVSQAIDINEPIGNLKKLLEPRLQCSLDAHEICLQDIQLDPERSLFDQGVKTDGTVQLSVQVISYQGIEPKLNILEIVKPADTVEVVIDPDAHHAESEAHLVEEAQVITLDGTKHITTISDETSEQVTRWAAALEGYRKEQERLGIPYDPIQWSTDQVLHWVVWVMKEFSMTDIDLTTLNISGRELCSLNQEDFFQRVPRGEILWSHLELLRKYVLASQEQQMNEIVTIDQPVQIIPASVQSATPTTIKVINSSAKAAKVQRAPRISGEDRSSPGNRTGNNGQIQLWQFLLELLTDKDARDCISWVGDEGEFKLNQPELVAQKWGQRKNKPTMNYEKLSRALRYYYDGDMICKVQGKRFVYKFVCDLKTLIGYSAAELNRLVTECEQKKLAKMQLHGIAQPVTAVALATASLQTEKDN
# Outline: as §1
# ERG = biological target: T4, ERG (Homo sapiens, UniProt P11308 1-479); settings: protein: recombinant; tags: N-terminal GST; dsDNA, one strand shown
# T4 sequence: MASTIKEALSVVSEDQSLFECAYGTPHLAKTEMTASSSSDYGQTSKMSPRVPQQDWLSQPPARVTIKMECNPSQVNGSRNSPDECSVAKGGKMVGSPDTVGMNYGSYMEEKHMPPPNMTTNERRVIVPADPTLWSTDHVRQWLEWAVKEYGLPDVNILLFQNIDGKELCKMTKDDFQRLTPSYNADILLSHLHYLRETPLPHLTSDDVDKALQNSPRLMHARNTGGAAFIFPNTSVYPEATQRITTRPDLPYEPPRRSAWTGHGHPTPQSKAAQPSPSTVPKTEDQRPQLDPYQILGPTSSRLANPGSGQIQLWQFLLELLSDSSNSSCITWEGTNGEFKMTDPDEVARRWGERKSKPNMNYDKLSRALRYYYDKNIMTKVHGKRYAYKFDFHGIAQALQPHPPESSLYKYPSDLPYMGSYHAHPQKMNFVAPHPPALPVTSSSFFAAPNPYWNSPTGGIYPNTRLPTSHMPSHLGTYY
# Outline: as §1
# ELF1 = ELF1 (Homo sapiens, UniProt P32519 1-619); settings: protein: recombinant; tags: N-terminal GST; dsDNA, one strand shown
# Chain of ELF1 (P32519 whole entry): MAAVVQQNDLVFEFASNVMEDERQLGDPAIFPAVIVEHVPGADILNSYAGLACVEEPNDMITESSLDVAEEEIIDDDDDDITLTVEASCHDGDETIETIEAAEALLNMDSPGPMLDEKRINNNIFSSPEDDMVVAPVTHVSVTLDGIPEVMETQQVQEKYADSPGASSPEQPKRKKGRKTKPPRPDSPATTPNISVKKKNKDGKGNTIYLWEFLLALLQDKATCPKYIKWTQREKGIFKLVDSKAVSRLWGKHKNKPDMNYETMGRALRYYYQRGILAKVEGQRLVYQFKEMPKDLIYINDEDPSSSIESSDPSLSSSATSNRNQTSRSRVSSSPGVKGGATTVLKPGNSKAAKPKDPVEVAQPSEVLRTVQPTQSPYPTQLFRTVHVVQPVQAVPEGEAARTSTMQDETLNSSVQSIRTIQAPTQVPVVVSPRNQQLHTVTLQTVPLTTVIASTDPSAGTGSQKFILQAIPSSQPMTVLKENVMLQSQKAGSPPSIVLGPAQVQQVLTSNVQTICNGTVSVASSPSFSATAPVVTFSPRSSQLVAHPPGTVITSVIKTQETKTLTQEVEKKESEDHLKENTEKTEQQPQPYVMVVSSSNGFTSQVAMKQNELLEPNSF
# Outline: as §1
# EHF = biological target: T5, EHF (Homo sapiens, UniProt Q9NZC4 1-300); settings: protein: recombinant; tags: N-terminal GST; dsDNA, one strand shown
# T5 sequence: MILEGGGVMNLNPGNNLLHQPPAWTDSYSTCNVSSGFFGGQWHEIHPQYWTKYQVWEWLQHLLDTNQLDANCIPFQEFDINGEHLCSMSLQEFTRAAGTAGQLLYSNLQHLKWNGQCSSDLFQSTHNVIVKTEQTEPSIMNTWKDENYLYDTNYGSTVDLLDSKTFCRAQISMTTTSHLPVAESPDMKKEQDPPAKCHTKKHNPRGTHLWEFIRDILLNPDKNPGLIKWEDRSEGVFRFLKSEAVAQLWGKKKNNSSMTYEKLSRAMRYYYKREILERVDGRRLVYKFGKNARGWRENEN
# Outline: as §1
# SPI1 = SPI1 (Homo sapiens, UniProt P17947 1-270); settings: protein: recombinant; tags: N-terminal GST; dsDNA, one strand shown
# Outline: as §1
# SPIB = SPIB (Homo sapiens, UniProt Q01892 1-262); settings: protein: recombinant; tags: N-terminal GST; dsDNA, one strand shown
# Chain of SPIB (Q01892 whole entry): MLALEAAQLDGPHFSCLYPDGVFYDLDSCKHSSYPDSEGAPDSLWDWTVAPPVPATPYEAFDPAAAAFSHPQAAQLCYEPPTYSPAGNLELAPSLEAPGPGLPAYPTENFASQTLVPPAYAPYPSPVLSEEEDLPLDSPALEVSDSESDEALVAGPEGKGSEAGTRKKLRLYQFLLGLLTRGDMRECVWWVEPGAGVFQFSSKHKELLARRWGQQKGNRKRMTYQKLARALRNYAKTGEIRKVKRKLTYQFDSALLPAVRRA
# Outline: as §1
# ELK3 = biological target: T6, ELK3 (Homo sapiens, UniProt P41970 1-407); settings: protein: recombinant; tags: N-terminal GST; dsDNA, one strand shown
# T6 sequence: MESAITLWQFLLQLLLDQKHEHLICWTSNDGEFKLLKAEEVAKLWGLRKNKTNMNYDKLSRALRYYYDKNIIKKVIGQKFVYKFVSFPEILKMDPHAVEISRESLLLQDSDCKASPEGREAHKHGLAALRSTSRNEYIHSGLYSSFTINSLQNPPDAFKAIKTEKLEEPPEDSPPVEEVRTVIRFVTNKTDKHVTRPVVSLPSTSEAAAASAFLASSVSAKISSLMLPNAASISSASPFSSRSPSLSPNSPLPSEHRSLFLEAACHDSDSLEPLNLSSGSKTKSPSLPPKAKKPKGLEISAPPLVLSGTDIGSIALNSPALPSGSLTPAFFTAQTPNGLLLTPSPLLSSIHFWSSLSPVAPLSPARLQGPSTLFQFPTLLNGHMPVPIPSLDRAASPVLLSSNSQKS
# Outline: as §1
# FEV = biological target: T7, FEV (Homo sapiens, UniProt Q99581 1-238); settings: protein: recombinant; tags: N-terminal GST; dsDNA, one strand shown
# T7 sequence: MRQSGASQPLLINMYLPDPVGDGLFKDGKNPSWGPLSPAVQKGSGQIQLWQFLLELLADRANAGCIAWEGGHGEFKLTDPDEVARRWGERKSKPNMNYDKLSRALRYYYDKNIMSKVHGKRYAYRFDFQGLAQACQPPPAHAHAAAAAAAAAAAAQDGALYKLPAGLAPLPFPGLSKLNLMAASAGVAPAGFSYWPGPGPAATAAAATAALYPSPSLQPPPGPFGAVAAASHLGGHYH
# Outline: as §1
# ETV5 = ETV5 (Homo sapiens, UniProt P41161 1-510); settings: protein: recombinant; tags: N-terminal GST; dsDNA, one strand shown
# Chain of ETV5 (P41161 whole entry): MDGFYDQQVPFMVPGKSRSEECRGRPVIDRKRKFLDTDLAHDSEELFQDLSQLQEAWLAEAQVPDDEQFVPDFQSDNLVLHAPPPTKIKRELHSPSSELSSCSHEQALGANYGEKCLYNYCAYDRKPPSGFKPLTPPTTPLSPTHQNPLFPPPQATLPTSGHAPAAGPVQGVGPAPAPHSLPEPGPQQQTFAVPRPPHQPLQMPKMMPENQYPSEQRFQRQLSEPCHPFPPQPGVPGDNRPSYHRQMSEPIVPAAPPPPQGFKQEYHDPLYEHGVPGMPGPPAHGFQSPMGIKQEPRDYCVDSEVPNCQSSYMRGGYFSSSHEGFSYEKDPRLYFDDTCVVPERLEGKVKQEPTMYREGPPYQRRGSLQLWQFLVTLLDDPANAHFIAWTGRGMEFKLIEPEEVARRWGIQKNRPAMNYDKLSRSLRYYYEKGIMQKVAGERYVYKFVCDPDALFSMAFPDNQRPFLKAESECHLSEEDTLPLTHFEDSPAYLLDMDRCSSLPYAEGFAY
# Outline: as §1
# HSF1 = HSF1 (Homo sapiens, UniProt Q00613 1-529); settings: protein: recombinant; tags: N-terminal GST; chain copies: 3; dsDNA, one strand shown
# Chain of HSF1 (Q00613 whole entry): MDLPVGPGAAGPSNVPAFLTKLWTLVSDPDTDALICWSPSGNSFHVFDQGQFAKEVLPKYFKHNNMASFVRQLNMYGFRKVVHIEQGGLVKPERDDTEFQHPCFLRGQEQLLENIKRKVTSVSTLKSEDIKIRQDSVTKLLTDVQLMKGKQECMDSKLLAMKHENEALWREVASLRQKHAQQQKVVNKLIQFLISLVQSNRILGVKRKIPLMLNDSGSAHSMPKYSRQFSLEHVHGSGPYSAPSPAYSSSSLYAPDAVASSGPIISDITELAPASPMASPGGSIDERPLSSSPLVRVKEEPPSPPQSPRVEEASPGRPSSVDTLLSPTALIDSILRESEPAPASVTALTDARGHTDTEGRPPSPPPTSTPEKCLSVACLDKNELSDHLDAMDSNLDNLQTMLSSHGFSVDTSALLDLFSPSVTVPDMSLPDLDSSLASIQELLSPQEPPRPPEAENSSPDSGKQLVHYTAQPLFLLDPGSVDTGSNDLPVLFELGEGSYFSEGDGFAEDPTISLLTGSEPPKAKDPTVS
# Outline: as §1
# ELF4 = ELF4 (Homo sapiens, UniProt Q99607 1-663); settings: protein: recombinant; tags: N-terminal GST; dsDNA, one strand shown
# Chain of ELF4 (Q99607 whole entry): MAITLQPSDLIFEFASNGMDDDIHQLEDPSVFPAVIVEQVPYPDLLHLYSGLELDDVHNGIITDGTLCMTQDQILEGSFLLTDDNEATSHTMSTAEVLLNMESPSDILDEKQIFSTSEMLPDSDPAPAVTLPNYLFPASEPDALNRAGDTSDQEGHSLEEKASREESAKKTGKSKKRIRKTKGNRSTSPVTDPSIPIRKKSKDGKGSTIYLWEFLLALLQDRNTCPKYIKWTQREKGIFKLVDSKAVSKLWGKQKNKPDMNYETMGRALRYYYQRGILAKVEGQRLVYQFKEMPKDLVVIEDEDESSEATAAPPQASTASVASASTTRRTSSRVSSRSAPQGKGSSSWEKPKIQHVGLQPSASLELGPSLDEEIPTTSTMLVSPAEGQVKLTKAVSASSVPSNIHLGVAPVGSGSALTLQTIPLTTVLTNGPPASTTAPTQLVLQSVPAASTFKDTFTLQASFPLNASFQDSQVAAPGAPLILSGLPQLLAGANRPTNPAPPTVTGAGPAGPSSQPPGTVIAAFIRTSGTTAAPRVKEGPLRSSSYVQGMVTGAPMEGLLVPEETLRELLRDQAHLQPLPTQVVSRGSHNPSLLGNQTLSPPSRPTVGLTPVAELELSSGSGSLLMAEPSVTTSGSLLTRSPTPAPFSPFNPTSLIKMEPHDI
# Outline: as §1
# ELK4 = biological target: T8, ELK4 (Homo sapiens, UniProt P28324-2 1-405); settings: protein: recombinant; tags: N-terminal GST; dsDNA, one strand shown
# T8 sequence: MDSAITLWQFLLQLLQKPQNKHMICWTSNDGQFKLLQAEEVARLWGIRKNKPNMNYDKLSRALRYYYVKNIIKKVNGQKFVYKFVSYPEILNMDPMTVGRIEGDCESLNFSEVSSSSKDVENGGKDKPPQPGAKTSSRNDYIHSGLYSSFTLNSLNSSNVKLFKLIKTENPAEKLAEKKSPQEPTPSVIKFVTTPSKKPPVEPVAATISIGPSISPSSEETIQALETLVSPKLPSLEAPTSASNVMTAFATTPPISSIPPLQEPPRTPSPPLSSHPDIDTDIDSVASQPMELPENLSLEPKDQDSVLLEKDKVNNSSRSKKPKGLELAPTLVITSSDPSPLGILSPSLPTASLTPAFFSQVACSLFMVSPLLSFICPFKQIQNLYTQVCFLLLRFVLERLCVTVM
# Outline: as §1
# ETV2 = biological target: T9, ETV2 (Homo sapiens, UniProt O00321 1-342); settings: protein: recombinant; tags: N-terminal GST; dsDNA, one strand shown
# T9 sequence: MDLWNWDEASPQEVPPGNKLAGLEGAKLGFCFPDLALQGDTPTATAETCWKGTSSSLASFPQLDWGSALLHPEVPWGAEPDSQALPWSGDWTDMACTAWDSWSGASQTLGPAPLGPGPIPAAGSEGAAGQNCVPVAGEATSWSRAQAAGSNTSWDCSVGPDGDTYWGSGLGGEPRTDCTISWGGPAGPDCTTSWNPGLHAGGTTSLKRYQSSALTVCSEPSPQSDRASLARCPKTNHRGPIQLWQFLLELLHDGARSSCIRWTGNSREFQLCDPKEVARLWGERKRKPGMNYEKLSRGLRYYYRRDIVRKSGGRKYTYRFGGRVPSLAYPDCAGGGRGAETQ
# Outline: as §1
# ELF3 = biological target: T10, ELF3 (Homo sapiens, UniProt P78545 1-371); settings: protein: recombinant; tags: N-terminal GST; dsDNA, one strand shown
# T10 sequence: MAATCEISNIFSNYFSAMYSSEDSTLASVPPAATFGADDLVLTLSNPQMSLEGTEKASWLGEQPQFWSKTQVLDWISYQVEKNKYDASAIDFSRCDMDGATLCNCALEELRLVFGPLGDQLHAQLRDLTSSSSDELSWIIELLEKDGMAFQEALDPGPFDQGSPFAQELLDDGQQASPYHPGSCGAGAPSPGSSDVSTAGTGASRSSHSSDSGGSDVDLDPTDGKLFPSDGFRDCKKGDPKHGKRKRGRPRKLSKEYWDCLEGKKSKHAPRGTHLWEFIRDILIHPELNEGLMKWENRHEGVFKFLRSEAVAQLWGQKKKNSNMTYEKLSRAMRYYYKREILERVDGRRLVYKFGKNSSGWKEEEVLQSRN
# Outline: as §1
# ETV1 = ETV1 (Homo sapiens, UniProt P50549 1-477); settings: protein: recombinant; tags: N-terminal GST; dsDNA, one strand shown
# Chain of ETV1 (P50549 whole entry): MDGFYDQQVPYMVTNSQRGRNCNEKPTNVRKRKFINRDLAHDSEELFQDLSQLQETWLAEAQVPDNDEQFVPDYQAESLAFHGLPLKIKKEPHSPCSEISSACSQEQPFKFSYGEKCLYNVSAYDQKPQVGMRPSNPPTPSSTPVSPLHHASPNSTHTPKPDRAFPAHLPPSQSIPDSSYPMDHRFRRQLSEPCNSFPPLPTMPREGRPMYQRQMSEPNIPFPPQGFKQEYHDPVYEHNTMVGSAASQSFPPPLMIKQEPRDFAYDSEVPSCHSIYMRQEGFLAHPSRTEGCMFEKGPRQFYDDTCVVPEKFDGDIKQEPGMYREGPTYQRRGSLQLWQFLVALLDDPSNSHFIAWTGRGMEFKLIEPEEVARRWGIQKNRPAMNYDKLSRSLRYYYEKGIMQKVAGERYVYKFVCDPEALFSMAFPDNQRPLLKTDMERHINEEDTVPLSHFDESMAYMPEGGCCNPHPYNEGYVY
# Outline: as §1
sequence,measurement,setting,value
ACGCCC,binding signal,FLI1,"1.22 fold enrichment (6-mer frequency, TF over GST control)"
same,binding signal,ELK1,"1.21 fold enrichment (6-mer frequency, TF over GST control)"
same,binding signal,GABPA,"1.25 fold enrichment (6-mer frequency, TF over GST control)"
same,binding signal,ERG,"1.11 fold enrichment (6-mer frequency, TF over GST control)"
same,binding signal,ELF1,"1.21 fold enrichment (6-mer frequency, TF over GST control)"
same,binding signal,EHF,"1.18 fold enrichment (6-mer frequency, TF over GST control)"
same,binding signal,SPI1,"1.11 fold enrichment (6-mer frequency, TF over GST control)"
same,binding signal,SPIB,"1.14 fold enrichment (6-mer frequency, TF over GST control)"
same,binding signal,ELK3,"1.11 fold enrichment (6-mer frequency, TF over GST control)"
same,binding signal,FEV,"1.12 fold enrichment (6-mer frequency, TF over GST control)"
same,binding signal,ETV5,"1.16 fold enrichment (6-mer frequency, TF over GST control)"
same,binding signal,HSF1,"1 fold enrichment (6-mer frequency, TF over GST control)"
same,binding signal,ELF4,"1.2 fold enrichment (6-mer frequency, TF over GST control)"
same,binding signal,ELK4,"1.18 fold enrichment (6-mer frequency, TF over GST control)"
same,binding signal,ETV2,"1.05 fold enrichment (6-mer frequency, TF over GST control)"
same,binding signal,ELF3,"1.06 fold enrichment (6-mer frequency, TF over GST control)"
same,binding signal,ETV1,"1.16 fold enrichment (6-mer frequency, TF over GST control)"
